The results in this text go back to PubChem BioAssay (NCI).

About 83,000 compounds went through this panel and 20% of them were active in at least one assay; those are over-represented in the sample as a whole.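 Method: cells in 96-well plates; compound added at one concentration; 48 h incubation; percent growth measured; values under 10 scored active.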 Unmarked numbers belong to inactive results. The source made the active and inactive calls.

This assay has as its system MOLT-4 leukemia. The assay is described as follows: NCI-60 one-dose screen, 48 h (100 = growth as untreated, 0 = no growth, -100 = all killed). The settings on record: 10 µM unless noted. Here is the method: Growth inhibition of the MOLT-4 human tumor cell line is measured as a screen for anti-cancer activity. Cells are grown in 96 well plates and exposed to the test compound for 48 hours. Compounds are tested at a single concentration, which is 10^-5 M for most compounds. The reported endpoint is percent growth (GI% or GIPRCNT), where numbers from 0 - 100% represent growth inhibition, and numbers from -100% - 0 represent cell death. For example, a value of 40 represents 60% growth inhibition. A value of 0 means no net growth occurred over the course of the experiment. A value of -40 indicates 40% of cells at the beginning of the experiment died by the end of the experiment. A value of -100 means all cells are dead at the end of the experiment.
NCI-60 Human Tumor Cell Lines Screen was performed using the standard one-dose NCI protocol, which is described in more detail at https://dtp.cancer.gov/discovery_development/nci-60/default.htm.
Compounds with GIPRCNT values below 10 were considered active. Activity score was based on GIPRCNT using the following formula: […]
Score is 0 for GIPRCNT values of 100 or above, 50 for GIPRCNT values of 0, and 100 for GIPRCNT values of -100.
As for `CCN(CC)c1ccc(N=C2C=CC(=O)C=C2NC(C)=O)cc1`, the growth was 99.5%. Regarding `NC(=O)c1cc(Br)cc(Br)c1NS(=O)(=O)c1ccccc1`, the growth was 123%.

Regarding `Cn1c(N2N=C(c3ccc(Cl)cc3)CC2c2ccccc2)nc(-c2ccccc2)c(C#N)c1=O` (stereo not given), the growth is 60.1%. The same measure for `COc1ccc2c(c1)c(CC(=O)[Se]C)c(C)n2C(=O)c1ccc(Cl)cc1`: 6.33% (active); for `O=C1/C(=C/c2ccccc2Cl)CCc2ccccc21`: 90.9%; for `C[C@H]1O[C@@H](O[C@H]2[C@@H](O)C[C@H](O[C@H]3[C@@H](O)C[C@H](O[C@H]4CC[C@]5(C)C6C[C@@H](O)[C@]7(C)[C@@H](C8=CC(=O)OC8)CC[C@]7(O)C6CC[C@@H]5C4)O[C@@H]3C)O[C@@H]2C)C[C@H](O)[C@@H]1O` (stereo not given in full): -33.7% (active). In the case of `COc1ccc(NC(=O)c2ccccc2-c2ccccc2)c(C(N)=O)c1`, the growth is 20%. The same measure for `CCOC(=O)C1C(=O)NC(C(=O)OCC)(C(=O)OCC)C1CC` (stereo not given): 113%; for `O=C(c1ccc(N2CCOCC2)cc1[N+](=O)[O-])N1CCOCC1`: 116%. In the case of `CCOC(=O)Nc1cc(-c2ccc(C)c(NS(C)(=O)=O)c2)nn2c(C)nnc12` it was 18.9%. In the case of `CC(=O)Nc1cc2c3c(cccc3c1)-c1ccccc1-2` it was 45.8%; in that of `CC(=O)Nc1cc(C(c2ccccc2)c2ccccc2)cc(C(c2ccccc2)c2ccccc2)c1C`, 8.92% (active); in that of `O=C(Oc1ccccc1)C(Br)C(Br)c1ccccc1` (stereo not given), 7.62% (active). On to `Nc1ccccc1C#Cc1ccccc1C#Cc1ccc(OCCCCCCOc2ccc(C#Cc3ccccc3C#Cc3ccccc3N)cc2)cc1`, for which the growth was 103%. For `COc1cc(C(=O)c2cc3c(cc2C)OCO3)cc(OC)c1OC`, the growth was 23.1%.

Regarding `C1=C(Cc2ccccc2)n2cnc3ncnc(c32)S1`, the growth is 31.2%.

`Cc1ccc2c(c1)C(=O)/C(=C\Nc1ccc(C(N)=O)cc1)C(O)O2` (stereo not given): the growth is 80.6%.

For `COc1cc(OC)c2c(c1Cl)O[C@]1(C2=O)C(OCc2ccccc2)=CC(=O)C[C@H]1C`, the growth is 14.1%.

In the case of `NS(=O)(=O)c1ccc(N2CC(c3nc4ccccc4[nH]3)CC2=O)cc1` (stereo not given), the growth was 96.3%. Regarding `O=Cc1ncc(-c2ccc(C(F)(F)F)cc2)c(NC2CCCCCC2)n1`, the growth is -60% [100 µM] (active). In the case of `CSc1nc(N)c2c(n1)N(C)C=NS2(=O)=O` it was 107%; in that of `COC(=O)C1CCN(S(=O)(=O)c2ccc(-c3ccccc3)cc2)CC1`, 161%. `COc1ccc2[nH]c(=O)c(CNc3ccc(Nc4nccc(-c5ccc(Cl)cc5)n4)cc3)cc2c1`: the growth was 48.4%. Turning to `COP(=O)(OC)C(c1ccc(O)cc1)(c1ccc(O)cc1)c1ccc(O)cc1`, the growth is 94.3%. `CC(=O)c1nn(-c2ccccc2)c(=Nc2ccccc2)cc1C`: the growth is 94.3%. In the case of `Cc1cc2c(cc1C)[n+](Cc1ccc3ccccc3c1)cn2Cc1ccc2ccccc2c1` it was -64.1% (active). In the case of `CCOC(=O)OCC(=O)[C@@]1(O)CC[C@H]2[C@@H]3CCC4=CC(=O)CC[C@]4(C)[C@H]3[C@@H](O)C[C@@]21C` it was 93.2%; in that of `COc1ccc(-c2cc(-c3cccnc3)nc3sc(C(=O)Nc4ccccc4)c(N)c23)cc1OC`, 32.1%; in that of `CN1CCC[C@@H]1CCO[C@](C)(c1ccccc1)c1ccc(Cl)cc1`, 67.7%.

`COc1ccc(-c2nnc3c4[nH]cnc4ncn23)c(OC)c1`: the growth was 8.73% (active). The same measure for `CNc1nc(NC2CCCC2)nc(Sc2ccc(OC)cc2)n1`: -5.92% [100 µM] (active); for `CN(C)c1ccc(-c2nc3ncc(Br)cc3o2)cc1`: 81%; for `CC(=O)Nc1c(Cl)cc2c(c1Cl)Cc1cc([N+](=O)[O-])ccc1-2`: 85%. On to `COc1cc(C2CC(C3C(=O)N(C)C(=O)N(C)C3=O)=NN2C=O)cc(OC)c1OC` (stereo not given), for which the growth is 92.7%. For `COc1ccc2c(c1)[n+](=O)c(/C=C/C(=O)c1cc(OC)c(OC)c(OC)c1)c(C)n2[O-]`, the growth was 0.943% (active). In the case of `CCCCc1n(Cc2ccc3ccccc3c2)cc[n+]1Cc1ccc2ccccc2c1` it was -17.5% (active); in that of `NC(=O)NC1(C(=O)O)CCCC1`, 98.2%. As for `COc1cc(C(=O)/C=C/c2cccc(Nc3ccnc4cc(Cl)ccc34)c2)cc(OC)c1OC`, the growth is -6.64% (active). In the case of `COc1ccc(N2CCN(CC(=O)N3CCN(c4nnc(-c5ccccc5)c(-c5ccccc5)n4)CC3)CC2)cc1` it was 1.56% (active). Turning to `COc1cnc2c(c1)C(=O)c1c-2n(CCCNC2=NCCS2)c(=O)c2cc(F)ccc12`, the growth was 0.0786% (active).
